Measurements taken from PubChem BioAssay (NCI).
The panel holds about 83,000 compounds, 20% with a hit somewhere; the sample as a whole holds those more often.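 Compound tested at a single concentration for 48 hours in 96-well plates; a percent growth value below 10 was scored as active.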 Activity calls are given as the source filed them.

Experiments:
Assay in all cases: NCI-60 one-dose screen, 48 h (100 = growth as untreated, 0 = no growth, -100 = all killed)
Conditions in all cases: 10 µM
SK-MEL-2 melanoma = tested on: SK-MEL-2 melanoma
SN12C renal = tested on: SN12C renal
UO-31 renal = tested on: UO-31 renal
TK-10 renal = tested on: TK-10 renal
ACHN renal = tested on: ACHN renal
CAKI-1 renal = tested on: CAKI-1 renal
A498 renal = tested on: A498 renal
CCRF-CEM leukemia = tested on: CCRF-CEM leukemia
MOLT-4 leukemia = tested on: MOLT-4 leukemia
SR leukemia = tested on: SR leukemia
RPMI-8226 leukemia = tested on: RPMI-8226 leukemia
OVCAR-8 ovarian = tested on: OVCAR-8 ovarian
OVCAR-5 ovarian = tested on: OVCAR-5 ovarian
OVCAR-4 ovarian = tested on: OVCAR-4 ovarian
SK-OV-3 ovarian = tested on: SK-OV-3 ovarian
IGROV1 ovarian = tested on: IGROV1 ovarian
OVCAR-3 ovarian = tested on: OVCAR-3 ovarian
HS 578T breast = tested on: HS 578T breast
NCI/ADR-RES ovarian = tested on: NCI/ADR-RES ovarian

Measured: growth

N#Cc1cnc2ccc(NCc3cnc[nH]3)cc2c1Nc1ccc(F)c(Cl)c1
inactive: SK-MEL-2 melanoma 32.5% | SN12C renal 46.5% | UO-31 renal 51.5% | TK-10 renal 11.8% | ACHN renal 24.6% | CAKI-1 renal 43.6% | A498 renal 52.4% | CCRF-CEM leukemia 71.3% | MOLT-4 leukemia 79.6% | SR leukemia 66.1% | RPMI-8226 leukemia 83.2% | OVCAR-8 ovarian 46.6% | OVCAR-5 ovarian 82.7% | OVCAR-4 ovarian 42.9% | SK-OV-3 ovarian 39.9% | IGROV1 ovarian 22.4% | OVCAR-3 ovarian 49.7% | HS 578T breast 90.9% | NCI/ADR-RES ovarian 98.7%

COc1ccc(-c2csc(NC(=O)CO[N+](=O)[O-])n2)cc1
inactive: SK-MEL-2 melanoma 81.6% | SN12C renal 102% | UO-31 renal 83.1% | TK-10 renal 106% | ACHN renal 101% | CAKI-1 renal 95.2% | A498 renal 126% | CCRF-CEM leukemia 97.9% | MOLT-4 leukemia 93.1% | SR leukemia 96.1% | RPMI-8226 leukemia 106% | OVCAR-8 ovarian 96.1% | OVCAR-5 ovarian 113% | OVCAR-4 ovarian 103% | SK-OV-3 ovarian 108% | IGROV1 ovarian 97.9% | OVCAR-3 ovarian 101% | HS 578T breast 104% | NCI/ADR-RES ovarian 99.6%

COc1ccc(S(=O)(=O)Nc2cc(/C=C\c3cc(OC)c(OC)c(OC)c3)ccc2OC)cc1
active: SK-MEL-2 melanoma 5.84% | A498 renal -19.2% | MOLT-4 leukemia 8.46% | RPMI-8226 leukemia 7.64% | OVCAR-8 ovarian 9.01% | OVCAR-3 ovarian -19.8%
inactive: SN12C renal 15.6% | UO-31 renal 24.6% | TK-10 renal 39.6% | ACHN renal 18.7% | CAKI-1 renal 26% | CCRF-CEM leukemia 15.4% | SR leukemia 10.2% | OVCAR-5 ovarian 30.7% | OVCAR-4 ovarian 34.4% | SK-OV-3 ovarian 11.8% | IGROV1 ovarian 13.6% | HS 578T breast 10.6% | NCI/ADR-RES ovarian 11%

CNCCCNCCCN1C(=O)c2ccc3c4c(ccc(c24)C1=O)C(=O)N(CCCNCc1ccccc1OC)C3=O
inactive: UO-31 renal 18.2% | ACHN renal 16.6% | CAKI-1 renal 24.6% | A498 renal 28.8% | SK-OV-3 ovarian 36.8% | NCI/ADR-RES ovarian 63%
active: SK-MEL-2 melanoma -49.9% | SN12C renal 2.51% | TK-10 renal -14% | CCRF-CEM leukemia 4.62% | MOLT-4 leukemia -23.8% | SR leukemia -0.146% | RPMI-8226 leukemia -16.2% | OVCAR-8 ovarian -31.9% | OVCAR-5 ovarian 5.23% | OVCAR-4 ovarian -91.5% | IGROV1 ovarian -40.7% | OVCAR-3 ovarian -17.6% | HS 578T breast 4.28%

Cc1cc(Cl)ccc1Nc1nc(C(F)(F)F)ccc1C(=O)N/N=C/c1ccccc1Cl
active: UO-31 renal 7.23% | CAKI-1 renal 5.28% | NCI/ADR-RES ovarian 8.31%
inactive: SK-MEL-2 melanoma 19.2% | SN12C renal 19.6% | TK-10 renal 19% | ACHN renal 16% | A498 renal 21.8% | CCRF-CEM leukemia 14.7% | MOLT-4 leukemia 41.2% | SR leukemia 66% | RPMI-8226 leukemia 50.5% | OVCAR-8 ovarian 21.7% | OVCAR-5 ovarian 30.8% | OVCAR-4 ovarian 29.2% | SK-OV-3 ovarian 10.4% | IGROV1 ovarian 21.6% | OVCAR-3 ovarian 16.3% | HS 578T breast 17.4%

O=C1/C(=C/c2ccc([N+](=O)[O-])s2)Oc2ccc(Cl)cc21
active: SK-MEL-2 melanoma -53.7% | SN12C renal -54.3% | UO-31 renal -89.4% | TK-10 renal -32.7% | ACHN renal -71.1% | CAKI-1 renal -29.9% | A498 renal 9.57% | CCRF-CEM leukemia 2.86% | MOLT-4 leukemia -15.7% | SR leukemia 1.07% | RPMI-8226 leukemia 0.77% | OVCAR-8 ovarian 1.27% | OVCAR-5 ovarian -80.6% | OVCAR-4 ovarian -76.5% | SK-OV-3 ovarian 7.47% | IGROV1 ovarian -67.9% | OVCAR-3 ovarian -68.8% | NCI/ADR-RES ovarian 4.88%
inactive: HS 578T breast 17.6%

CCOC(=O)/C(C#N)=C(/C)C1CC1
inactive: SK-MEL-2 melanoma 111% | SN12C renal 107% | UO-31 renal 88.3% | TK-10 renal 116% | ACHN renal 105% | CAKI-1 renal 104% | A498 renal 94.1% | CCRF-CEM leukemia 103% | MOLT-4 leukemia 114% | SR leukemia 102% | RPMI-8226 leukemia 98.4% | OVCAR-8 ovarian 107% | OVCAR-5 ovarian 105% | OVCAR-4 ovarian 104% | SK-OV-3 ovarian 111% | IGROV1 ovarian 121% | OVCAR-3 ovarian 101% | HS 578T breast 107% | NCI/ADR-RES ovarian 111%

C[C@]12CC[C@H]3[C@@H](CC=C4C[C@@H](O)CC[C@@]43C)[C@@H]1CC[C@@H]2C(=O)C/C=N/O
active: UO-31 renal -94.6%
inactive: SK-MEL-2 melanoma 95.9% | SN12C renal 91.7% | TK-10 renal 99.5% | ACHN renal 89.4% | CAKI-1 renal 83.2% | A498 renal 90.1% | CCRF-CEM leukemia 71.8% | MOLT-4 leukemia 69.2% | SR leukemia 91.6% | RPMI-8226 leukemia 59.6% | OVCAR-8 ovarian 91.9% | OVCAR-5 ovarian 106% | OVCAR-4 ovarian 83.6% | SK-OV-3 ovarian 97.1% | IGROV1 ovarian 76.7% | OVCAR-3 ovarian 89.8% | HS 578T breast 92.5% | NCI/ADR-RES ovarian 84.4%

Nc1ncncc1-c1ccc(F)cc1
inactive: SK-MEL-2 melanoma 132% | SN12C renal 107% | UO-31 renal 103% | TK-10 renal 116% | ACHN renal 108% | CAKI-1 renal 98.5% | A498 renal 95.2% | CCRF-CEM leukemia 109% | MOLT-4 leukemia 98.4% | SR leukemia 127% | RPMI-8226 leukemia 109% | OVCAR-8 ovarian 107% | OVCAR-5 ovarian 115% | OVCAR-4 ovarian 107% | SK-OV-3 ovarian 108% | IGROV1 ovarian 110% | OVCAR-3 ovarian 111% | HS 578T breast 113% | NCI/ADR-RES ovarian 107%

O=[N+]([O-])c1cc2ncccc2c2ncccc12
inactive: SK-MEL-2 melanoma 84.9% | SN12C renal 87.2% | UO-31 renal 52.1% | TK-10 renal 106% | ACHN renal 65.3% | CAKI-1 renal 84.2% | A498 renal 111% | CCRF-CEM leukemia 74.9% | MOLT-4 leukemia 61.4% | SR leukemia 74% | RPMI-8226 leukemia 82.8% | OVCAR-8 ovarian 63.3% | OVCAR-5 ovarian 98.3% | OVCAR-4 ovarian 103% | SK-OV-3 ovarian 94.4% | IGROV1 ovarian 56.3% | OVCAR-3 ovarian 84.5% | HS 578T breast 104% | NCI/ADR-RES ovarian 75.1%

C=CCOc1ccc2c(c1)CC[C@@H]1[C@@H]2CC[C@]2(C)C(=O)/C(=N/O)C[C@@H]12
active: TK-10 renal 9.46% | CCRF-CEM leukemia 6.37% | MOLT-4 leukemia -31.7% | SR leukemia 7.72% | OVCAR-4 ovarian 8.34% | IGROV1 ovarian 0.671%
inactive: SK-MEL-2 melanoma 54.6% | SN12C renal 39.3% | UO-31 renal 27.6% | ACHN renal 30.4% | CAKI-1 renal 10.7% | A498 renal 50.2% | RPMI-8226 leukemia 20.2% | OVCAR-8 ovarian 70.5% | OVCAR-5 ovarian 44.7% | SK-OV-3 ovarian 81.8% | OVCAR-3 ovarian 75.6% | HS 578T breast 35.4% | NCI/ADR-RES ovarian 57.6%

Nc1nc2c(nnn2C2CC(O)C(CO)O2)c(=O)[nH]1 (stereo not drawn)
inactive: SK-MEL-2 melanoma 42.8% | SN12C renal 45.3% | UO-31 renal 30.9% | TK-10 renal 59.2% | ACHN renal 23.3% | CAKI-1 renal 32.4% | A498 renal 55.7% | CCRF-CEM leukemia 19.4% | MOLT-4 leukemia 30.4% | SR leukemia 32% | RPMI-8226 leukemia 36.2% | OVCAR-8 ovarian 38.4% | OVCAR-5 ovarian 87.8% | OVCAR-4 ovarian 51.4% | SK-OV-3 ovarian 20.2% | IGROV1 ovarian 67.6% | OVCAR-3 ovarian 40.8% | HS 578T breast 75.4% | NCI/ADR-RES ovarian 30.2%

Oc1cc(O)c(Br)cc1Br
inactive: SK-MEL-2 melanoma 96.6% | SN12C renal 101% | UO-31 renal 85.2% | TK-10 renal 94.3% | ACHN renal 103% | CAKI-1 renal 95.9% | A498 renal 96.7% | CCRF-CEM leukemia 95.4% | MOLT-4 leukemia 93.1% | SR leukemia 85.7% | RPMI-8226 leukemia 99.4% | OVCAR-8 ovarian 103% | OVCAR-5 ovarian 107% | OVCAR-4 ovarian 98.2% | SK-OV-3 ovarian 107% | IGROV1 ovarian 102% | OVCAR-3 ovarian 110% | HS 578T breast 107% | NCI/ADR-RES ovarian 105%

C=CCOc1ccc2c(c1)CC=C1[C@@H]2CC[C@]2(C)C(=O)/C(=N/O)C[C@@H]12
inactive: SK-MEL-2 melanoma 106% | SN12C renal 88.3% | UO-31 renal 86% | TK-10 renal 72.3% | ACHN renal 55.4% | CAKI-1 renal 50.4% | A498 renal 96.6% | CCRF-CEM leukemia 30.9% | MOLT-4 leukemia 46% | SR leukemia 23.9% | RPMI-8226 leukemia 40.6% | OVCAR-8 ovarian 91.2% | OVCAR-5 ovarian 50.6% | OVCAR-4 ovarian 73.3% | SK-OV-3 ovarian 121% | IGROV1 ovarian 97.1% | OVCAR-3 ovarian 108% | HS 578T breast 99.2% | NCI/ADR-RES ovarian 83.1%

CCc1ccc(Nc2cc(C)nc3nc(C)nn23)cc1
inactive: SK-MEL-2 melanoma 14.5% | SN12C renal 26.2% | UO-31 renal 13.4% | A498 renal 34.7% | OVCAR-5 ovarian 26.4% | SK-OV-3 ovarian 38.3% | IGROV1 ovarian 32.8% | HS 578T breast 50.8%
active: TK-10 renal -6.1% | ACHN renal -2.86% | CAKI-1 renal 0.395% | CCRF-CEM leukemia -10.6% | MOLT-4 leukemia -20.7% | SR leukemia -20.9% | RPMI-8226 leukemia -35.2% | OVCAR-8 ovarian -69.2% | OVCAR-4 ovarian -13.1% | OVCAR-3 ovarian -92.2% | NCI/ADR-RES ovarian -29.5%

NCCNc1ccc2cc(-c3nc4ccccc4[nH]3)c(=O)oc2c1
inactive: SK-MEL-2 melanoma 106% | SN12C renal 92.2% | UO-31 renal 81.7% | TK-10 renal 128% | ACHN renal 95.8% | CAKI-1 renal 96.3% | A498 renal 94.7% | CCRF-CEM leukemia 81.9% | MOLT-4 leukemia 88.4% | SR leukemia 86.2% | RPMI-8226 leukemia 95.7% | OVCAR-8 ovarian 98.2% | OVCAR-5 ovarian 101% | OVCAR-4 ovarian 86.1% | SK-OV-3 ovarian 104% | IGROV1 ovarian 99.8% | OVCAR-3 ovarian 98.7% | HS 578T breast 91.6% | NCI/ADR-RES ovarian 95.1%

COc1c(-c2c3sc(=O)[nH]c3nc3c2c(=O)[nH]n3C(C)C)cc2c(c1OC)OCO2
inactive: SK-MEL-2 melanoma 85.3% | SN12C renal 95.5% | UO-31 renal 78.9% | TK-10 renal 98.7% | ACHN renal 91.4% | CAKI-1 renal 93.3% | A498 renal 57.2% | CCRF-CEM leukemia 95% | MOLT-4 leukemia 94.5% | SR leukemia 84.9% | RPMI-8226 leukemia 93.2% | OVCAR-8 ovarian 98.8% | OVCAR-5 ovarian 96.7% | OVCAR-4 ovarian 107% | SK-OV-3 ovarian 99.5% | IGROV1 ovarian 102% | OVCAR-3 ovarian 113% | HS 578T breast 99.2% | NCI/ADR-RES ovarian 99.8%
